Measured values published in PubChem BioAssay AID493131 (Broad Institute, 2011).
About 3,300 (0.97%) of roughly 340,000 compounds were called active. The sample holds actives, similar compounds and a random draw of the others, so the mix is not that of the screen.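 How the source made its calls: active means mean activation above about 17%, with every replicate also reaching it (limit read from the data, passing the limit was not always enough); inconclusive means only one of the two conditions met; inactive means the rest.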

target: Protein FosB (Mus musculus) (UniProt P13346); experiment: enhancers of mouse delta FosB DNA binding – biochemical, fluorescence polarization, TAMRA-CDK5 oligo, single point, primary screen (AID 493131); details: purified delta FosB, at 25 µM, hits give high values, percent of positive-control signal above neutral wells;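 further: fluorescence polarization rise as delta FosB binds a TAMRA Cdk5 AP-1 oligo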
Sequence (P13346 whole entry, looked up): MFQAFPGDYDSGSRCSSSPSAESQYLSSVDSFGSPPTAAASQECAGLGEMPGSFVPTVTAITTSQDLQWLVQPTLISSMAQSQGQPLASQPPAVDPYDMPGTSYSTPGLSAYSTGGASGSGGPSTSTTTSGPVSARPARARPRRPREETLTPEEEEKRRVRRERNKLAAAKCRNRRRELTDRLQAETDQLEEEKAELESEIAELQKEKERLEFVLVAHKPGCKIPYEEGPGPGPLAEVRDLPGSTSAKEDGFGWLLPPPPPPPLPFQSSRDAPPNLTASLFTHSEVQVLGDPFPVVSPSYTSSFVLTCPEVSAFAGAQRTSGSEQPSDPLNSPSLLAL

| SMILES | activation |
| --- | --- |
| COc1ccc(OC)c(S(=O)(=O)N(C)CC(=O)N2CCN(c3ccccc3)CC2)c1 | 3.45% (inactive) |
| COc1ccc(CCN2C(=O)CC(N3CCC(C(N)=O)CC3)C2=O)cc1OC (stereo not given) | -2.97% (inactive) |
| O=C(CS(=O)(=O)c1ccccc1)Nc1ccc(S(=O)(=O)Nc2ccccn2)cc1 | 1.81% (inactive) |
| O=C(N/N=C/c1cccc(O)c1)c1cc2c(ccc3ccccc32)o1 | 36.7% (active) |
| Cc1ccccc1Nc1c([N+](=O)[O-])ccc2nonc12 | -0.872% (inactive) |
| Cc1ccc(Cn2nnc3c(=O)n(CC(=O)N4CCCCC4)cnc32)cc1 | 3.79% (inactive) |
| COc1cccc(/C=C2/SC(=S)N(CC(=O)NC3C=CS(=O)(=O)C3)C2=O)c1 (stereo not given) | 35.9% (active) |
| CN(C(=O)COC(=O)c1ccc(Br)o1)c1c(N)n(Cc2ccccc2)c(=O)[nH]c1=O | 5.25% (inactive) |
| CS(=O)(=O)N1CCN=C1SCc1ccc(F)cc1 | 1.39% (inactive) |
| Cc1sc2nc(CSCC(=O)Nc3c(Cl)cccc3Cl)[nH]c(=O)c2c1C | 32.5% (active) |
| COc1ccc(C(=O)NN2C(=O)C3C(c4ccccc4)C=CC(c4ccccc4)C3C2=O)cc1 (stereo not given) | -10.4% (inactive) |
| Cc1ccc(OCC(=O)NCCCNC(=O)c2cccnc2)cc1C | 2.57% (inactive) |
| O=C(/C=C/c1ccc(F)cc1)NC(=S)NNC(=O)c1cccnc1 | -8.6% (inactive) |
| Cc1cccc(C)c1NC(=O)c1ccc(CN2CCc3ccccc3C2)cc1 | 5.39% (inactive) |
| O=C(NNC(=O)c1ccc2ccccc2c1)c1ccc(Cl)cc1 | 4.76% (inactive) |
| COc1ccc(/C=C/C(=O)Nc2c(C)nn(C)c2C)cc1COc1ccc(Br)cc1 | 21.7% (active) |
| O=C(NCCOc1ccccc1F)Nc1ccc(Br)cc1 | -2.98% (inactive) |
| O=C(CCc1nnc(CCCCc2ccccc2)o1)NC(c1cccnc1)C(F)(F)F (stereo not given) | -5.13% (inactive) |
| Cc1cc(SCC(=O)NCCN2C(=O)CSC2=O)nc2ccccc12 | 5.19% (inactive) |
| N#CCCN1CCN(S(=O)(=O)c2ccc(S(=O)(=O)NC3CCCCC3)cc2)CC1 | -3.88% (inactive) |
| Cc1ccc(C)c(N2CCN(S(=O)(=O)c3ccc4c(c3)oc(=O)n4C)CC2)c1 | -5.87% (inactive) |
| CN(C)CCN(C(=O)CN1C(=O)c2ccccc2C1=O)c1nc2cc3c(cc2s1)OCCO3 | 38% (active) |
| CCc1ccc(NC(=O)c2ccc(Cn3cc([N+](=O)[O-])cn3)cc2)cc1 | 4.46% (inactive) |

| SMILES | activation |
| --- | --- |
| COc1ccc(OC)c(NC(=O)Cn2c(=O)oc3ccccc32)c1 | -3.42% (inactive) |
| CCCCCCCCCCOC(=O)Cn1c(COc2cccc(OC)c2)[n+](C)c2ccccc21 | 28.7% (active) |
| O=C(CNS(=O)(=O)c1ccc(Br)s1)NCc1ccc2c(c1)OCO2 | -7.24% (inactive) |
| CC1C(=O)Nc2ccccc2N1C(=O)c1ccc(F)cc1F (stereo not given) | 1.98% (inactive) |
| CCOC(=O)CNC(=O)CSc1nnc(-c2cccc(OC)c2)n1CC | -2.27% (inactive) |
| C#CCOCCOCCOCCNc1nc(N2CCN(C(=O)C(Cc3ccc(O)cc3)n3cc(C(N)CC(C)C)nn3)CC2)nc(N2CCN(C(=O)C(Cc3ccc(O)cc3)n3cc(C(N)C(C)CC)nn3)CC2)n1 (stereo not given) | 22.4% (active) |
| Cc1ccc(SCC(=O)Nc2ccc3c(c2)OCCO3)cc1 | -1.62% (inactive) |
| COc1cccc(/C=N/NC(=O)CNC(=O)c2ccc(S(=O)(=O)N3CCOCC3)cc2)c1OC | 1.33% (inactive) |
| COc1cccc(NC(=O)COC(=O)CCOc2ccccc2OC)c1 | 2.67% (inactive) |
| CCCOc1ccc(C(=O)CCC(=O)OC(C)C(=O)Nc2ccc(NC(C)=O)cc2)cc1 (stereo not given) | 11.5% (inactive) |
| CCOC(=O)c1ccc(NC(=O)C2CC(=O)Nc3nc4ccccc4n32)cc1 (stereo not given) | 7.67% (inactive) |
| O=C(Nc1ccc(S(=O)(=O)N2CCOCC2)cc1)C1CCN(S(=O)(=O)c2ccc(Cl)cc2)CC1 | -7.05% (inactive) |
| COC(=O)c1ccc(CNC(=O)c2ccc3oc(C(C)C)nc3c2)cc1 | -7.42% (inactive) |
| COc1ccc(S(=O)(=O)N2CCN(C(C)C(=O)Nc3ccc(C(C)C)cc3)CC2)cc1 (stereo not given) | -3.44% (inactive) |
| COC(=O)c1ccc2ccccc2c1OC1OC(CO)C(O)C(O)C1NC(C)=O (stereo not given) | -0.206% (inactive) |
| CCOC(=O)C1=C(O)/C(=C/c2cc(C)n(-c3ccccc3)c2C)N=C1C | -14.4% (inactive) |
| Nc1nnc(SCC(=O)OCc2ccc(Cl)c(Cl)c2)s1 | -5.37% (inactive) |
| COc1ccc(NC(=O)CCC(=O)Nc2nnc(C3CCCCC3)s2)cc1 | 23.2% (active) |
| COC(=O)c1ccc(NC(=O)CSc2nc(N)c(NC(=O)c3ccc(Br)o3)c(=O)[nH]2)cc1 | 10.1% (inactive) |
| Cc1[nH]c2c(C(=O)N3CCCC(CCC(=O)NCc4ccccc4F)C3)cccc2c1C (stereo not given) | -10% (inactive) |
| C/C(=C\C(=O)c1cccnc1)Nc1ccc(C)c(C)c1 | -1.12% (inactive) |
| Cc1ccc(NC(=O)NNC(=O)c2sccc2-n2cccc2)cc1 | -2.71% (inactive) |
| CCOc1ccc2c(=O)c(-c3ccc4c(c3)OCCCO4)c(C)oc2c1 | 5.27% (inactive) |

| SMILES | activation |
| --- | --- |
| Cc1cccc(C)c1NC(=S)N(Cc1cccnc1)Cc1ccccc1Cl | 2.24% (inactive) |
| O=C(Cn1cc(-c2nnnn2-c2ccc(Cl)cc2)c(=O)c2ccccc21)c1ccccc1 | 114% (active) |
| O=c1[nH]snc1-c1c(Cl)cccc1Cl | -3.4% (inactive) |
| COc1ccc(/C=C/C(=O)OCC(=O)N2CCN(S(=O)(=O)c3ccc(C)cc3C)CC2)cc1OC | 19.8% (active) |
| Cn1c(=O)c2c(nc(Br)n2CCSc2nc3ccccc3o2)n(C)c1=O | 1.42% (inactive) |
| COc1ccc(C)cc1NC(=O)C(OC(=O)c1cccc(S(=O)(=O)N(C)c2ccccc2)c1)c1ccccc1 (stereo not given) | -8.39% (inactive) |
| O=C(Nc1nnc(Cc2ccccc2)s1)c1cnccn1 | -3.57% (inactive) |
| Cc1nn(CC(=O)Nc2ccc(F)cc2)c(=O)c2ccccc12 | 0.886% (inactive) |
| O=C(Nn1cnc2ccccc2c1=O)c1ccc(F)cc1Cl | -11% (inactive) |
| Nc1nonc1-n1nnc(C(=O)N/N=C/c2ccc(Cl)cc2)c1-c1ccc2c(c1)OCO2 | 32.2% (active) |
| COc1cc(C2C(C(=O)Nc3ccc(F)cc3)=C(C)Nc3nc(CCCO)nn32)cc(OC)c1OC (stereo not given) | -9.9% (inactive) |
| O=C(Cn1nnc(-c2ccccc2)n1)NCc1ccc2c(c1)OCO2 | 22.6% (active) |
| CC(C)(C)NC(=O)c1cccc(NC(=O)Cc2ccc(Br)cc2)c1 | -8.13% (inactive) |
| CC1(C)CC2CC(C)(CN2c2ncnc3ccc(Br)cc23)C1 (stereo not given) | -14.7% (inactive) |
| O=C(c1cccc(N2CCCC2=O)c1)N1CCOCC1 | -2.25% (inactive) |
| CS(=O)(=O)N(CC(=O)N1CCN(Cc2ccccc2)CC1)c1ccc2c(c1)OCCO2 | -2.7% (inactive) |
| Cc1nc2cc(NC(=O)CSc3nc4c(C)cccc4cc3C#N)ccc2s1 | 61.2% (active) |
| CC1COc2ccccc2N1C(=O)c1cccnc1Cl (stereo not given) | -2.06% (inactive) |
| CCc1cccc(NC(=O)COC(=O)c2cc(=O)c3ccccc3o2)c1 | -5.91% (inactive) |
| CC(C)C(NC(=O)c1cccc(S(=O)(=O)N2CCOCC2)c1)C(=O)NCCc1ccccn1 (stereo not given) | -1.29% (inactive) |
| CCOC(=O)N1CCN(C(=O)C2CCCN(c3ncnc4c3sc3cccc(F)c34)C2)CC1 (stereo not given) | -16.9% (inactive) |
| Cc1sc2nc(CSCC(=O)NC3CCCCC3)[nH]c(=O)c2c1C | -10.1% (inactive) |
| COc1ccc(C)cc1NC(=O)CN(C)S(=O)(=O)c1ccc2c(c1)n(C)c(=O)c(=O)n2C | -14% (inactive) |

| SMILES | activation |
| --- | --- |
| COc1ccc(S(=O)(=O)N2CCC(C(=O)NCCC(=O)NCc3cccc(OC)c3)CC2)cc1 | -3.09% (inactive) |
| COc1cc(C(C)=O)ccc1OC(C)C(=O)Nc1ccc(S(=O)(=O)N2CCCC2)cc1 (stereo not given) | -5.8% (inactive) |
| Cc1ccc(NC(=O)COc2ccc(/C=C3/NC(=O)NC3=O)cc2)cc1 | 73.1% (active) |
| COc1ccccc1NC(=O)C1=C(C)Nc2nnnn2C1c1cccc(Br)c1 (stereo not given) | 27.9% (active) |
| Cc1ccc(NC(=O)NC(=O)N(C2CCCCC2)S(=O)(=O)c2ccccc2)cc1 | -0.8% (inactive) |
| COc1ccc(S(=O)(=O)N(CC(=O)N/N=C/c2ccc(C(=O)O)cc2)Cc2ccccc2)cc1OC | -11.9% (inactive) |
| CCCCC(NS(=O)(=O)c1ccc(C)cc1)C(=O)Oc1ccc2c3c(c(=O)oc2c1)CCC3 (stereo not given) | -11.5% (inactive) |
| O=C(Nc1ccc2ccccc2c1)/C(=C/c1cccc(Br)c1)NC(=O)c1ccco1 | 23% (active) |
| NC(=NC(=O)c1ccccc1)C1=C(O)CCC1=O | -12.8% (inactive) |
| Cc1cccc(CSc2nc3c(c(=O)n2C)SCC3)c1 | -8.87% (inactive) |
| NN=C(NN=Cc1ccccc1)c1ccccc1 | -14.8% (inactive) |
| O=C(Cn1nnc(-c2ccc3c(c2)OCO3)n1)NCc1ccco1 | 33.3% (active) |
| CC1CCC(N2CC(=O)N(Cc3ccc4c(c3)OCO4)C(c3ccc(F)cc3)C2=O)CC1 (stereo not given) | -1.56% (inactive) |
| CCC(=O)Nc1ccc2nc(C)n(Cc3ccccc3Cl)c(=O)c2c1 | -9.12% (inactive) |
| COc1ccc(S(=O)(=O)N2CCCCC2)cc1NC(=O)c1cc([N+](=O)[O-])ccc1N1CCOCC1 | 5.22% (inactive) |
| CCn1c(NC(=O)c2ccccc2)c(-c2cccs2)c(=O)c2ccccc21 | -4.73% (inactive) |
| COc1ccc(NC(=O)C2CCN(S(=O)(=O)c3ccc4[nH]c(=O)oc4c3)CC2)c(OC)c1 | 1.87% (inactive) |
| COc1cccc(CNC(=O)Cc2csc(Nc3nc(=S)[nH]c4ccccc34)n2)c1 | 12.2% (inactive) |
| CC(C)CN(C(=O)COC(=O)c1ccc(Cl)c(N)c1)c1c(N)n(Cc2ccccc2)c(=O)[nH]c1=O | 0.351% (inactive) |
| COC(=O)c1cccnc1NC(=S)NC(C)C | -6.13% (inactive) |
| O=C(Nc1nc(-c2ccc(-c3ccccc3)cc2)cs1)c1cnccn1 | 21.9% (active) |
